Results reported in PubChem BioAssay (NCI).
This is part of a sample that, as a whole, favours compounds with a hit. Of some 83,000 tested, about 20% had one in any assay.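 Cells were grown in 96-well plates and exposed to the test compound at a single concentration for 48 hours; results are reported as percent growth, with values below 10 considered active.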 The source made the active and inactive calls.

The compounds below were run on HCT-116 colon (assay: NCI-60 one-dose screen, 48 h (100 = growth as untreated, 0 = no growth, -100 = all killed)). Settings: 10 µM unless noted.

SMILES | growth
COc1ccc(-c2cn(-c3cccc(C(=O)/C=C/c4ccc(O)c(OC)c4)c3)c(=O)[nH]2)cc1 | -35.4% (active)
Cc1ccccc1N1C(c2ccccc2)=NNC12C=CC(=O)c1c(O)cccc12 (centres undefined) | 66.5% (inactive)
COc1cc(Nc2ccnc3ccc(Br)cc23)cc(OC)c1OC | 21.7% (inactive)
CN1CCN(Cc2ccc(NC(=O)c3cncc(C#Cc4ccc(N)nc4)c3)cc2C(F)(F)F)CC1 | 1.86% (active)
COc1ccc(Sc2[nH]c(C=O)c3ccccc23)cc1 | 61.1% (inactive)
COCCOCCOCc1n(Cc2ccc3ccccc3n2)c2ccccc2[n+]1Cc1ccc2ccccc2c1 | 7.79% (active)
COc1ccc(C2C3CCc4ccccc4C3=NN2C(=O)c2cc(OC)c(OC)c(OC)c2)cc1O (centres undefined) | 104% (inactive)
O=c1[nH]cnc2nc[nH]c12 | 98.1% (inactive)
CC(=O)O[C@H]1[C@H](CC#CC#CC[C@@H]2C[C@]3(C)[C@H]4CC=C5[C@H]6[C@@H](C)[C@H](C)CC[C@]6(C(=O)NCCN(CCN)CCN)CC[C@@]5(C)[C@]4(C)CC[C@H]3C(C)(C)[C@H]2OC(C)=O)C[C@]2(C)[C@H]3CC=C4[C@H]5[C@@H](C)[C@H](C)CC[C@]5(C(=O)NCCN(CCN)CCN)CC[C@@]4(C)[C@]3(C)CC[C@H]2C1(C)C | 75.5% (inactive)
Fc1ccc2nc(-c3ccc(-c4noc(-c5ccc(Cl)cc5)n4)cc3)[nH]c2c1 | 95.6% (inactive)
CCNS(=O)(=O)c1ccc(C)cc1 | 113% (inactive)
OC(c1cc(-c2ccc(C(F)(F)F)cc2)nc(-c2ccc(C(F)(F)F)cc2)c1)C1CCCCN1 (centres undefined) | -77.3% (active)
CC1(C)C(N(O)C(=O)Nc2ccc(Cl)cc2)N(c2ccc(Cl)cc2)C(=O)N1CC(=O)N/N=C/C=C/c1ccc([N+](=O)[O-])o1 (centres undefined) | -98.1% (active)
Cc1cc(N=Nc2ccc(-c3ccc(N=Nc4ccc(O)c(C(=O)O)c4)cc3)cc2)c(N)c(N=Nc2ccc(C(=O)O)cc2)c1N | 65.5% (inactive)
NC(N)=N/N=C\c1cccc(OCc2ccccc2)c1 | 41.9% (inactive)
CNC(=O)c1ccccc1Sc1ccc2c(/C=C/c3ccccn3)n[nH]c2c1 | 29.9% (inactive)
CC(=O)c1c(C)nc(-c2cc(C)cc(Cl)c2)nc1-c1cccc(Oc2ccccc2)c1 | 30.5% (inactive)

SMILES | growth
CCN(CC)Cc1cc(Nc2nc(NC3CCC(N(C)C)CC3)c3ccccc3n2)ccc1OC (centres undefined) | 60.5% (inactive)
Cc1nc2c(-c3cnc(N)nc3)nc(N3CCOCC3)nc2n1C(C)C | 17.2% (inactive)
C[C@@H]1C[C@H](N)C[C@H](c2ccncc2NC(=O)c2ccc(F)c(-c3c(F)cccc3F)n2)C1 | 48.1% (inactive)
Nc1nonc1-c1nc2ccccc2n1Cc1ccc(F)cc1 | 30.4% (inactive)
C=CC[C@]1(O)CC[C@H]2[C@@H]3CCc4cc(O)ccc4[C@H]3CC[C@@]21C | 93% (inactive)
[Ag].[Ag].[NH-]S(=O)(=O)c1ccc(N=Nc2cc(N=Nc3ccc(S([NH-])(=O)=O)cc3)c3c(NC(=O)C(Cl)Cl)cccc3c2OC(=O)C(Cl)Cl)cc1.[c-]1nccs1.[c-]1nccs1 | 65.4% (inactive)
CCCCCCCCCCCCCCC(C(=O)OCC)C(=O)OCC | 109% (inactive)
CN(C)c1ccc(C(c2ccccc2)c2ccc(N(C)C)cc2)cc1 | 80.6% (inactive)
Cc1n(Cc2ccc3ccccc3n2)cc[n+]1Cc1ccc2ccccc2c1 | 4.92% (active)
FC(F)(F)c1ccc(/C=N/Nc2nnc3n2N=C(c2ccc(Cl)cc2)CS3)cc1 | 32.8% (inactive)
CS(=O)(=O)Nc1cc(-c2cc3ncc(C#N)c(Nc4ccc(Oc5ccccc5)c(Cl)c4)c3s2)cnc1Cl | 45.1% (inactive)
Cc1cc(C)c2c(n1)sc1c(Nc3ccc(O)cc3)ncnc12 | 29.2% (inactive)
c1ccc(C2=Nc3ccccc3SC2)cc1 | 96.7% (inactive)
COc1cc2c(cc1OCCCOc1cc3c(cc1OC)C(=O)N1CCC[C@H]1C=N3)C=CC(C)(C)O2 | 61% (inactive)
O=[N+]([O-])c1cccc(N=C(Nc2cccc([N+](=O)[O-])c2)c2ccccc2)c1 | 58.1% (inactive)
C=CCn1c(C)nc2cc(Nc3nc(N4CCOCC4)nc4nc[nH]c34)ccc21 | 91.4% (inactive)
C=C1NC(=O)C(C(C)CC)NC(=O)C2CSCC(NC(=O)CCC(=O)O)C(=O)NC(Cc3ccccc3)C(=O)NC(C)C(=O)NC(CC(C)CC)C(=O)NC(C(=O)NC(Cc3ccccc3)C(=O)N3CCCC3C(=O)N2)C(C)OC(=O)C(CO)NC(=O)C(C(O)COC)N(C)C(=O)C(C(C)C)NC(=O)C(CC(C)CC)NC1=O (centres undefined) | 6.69% [6 µM] (active)
